The text below walks through data of article PMC8384837, “Expanding the binding specificity for RNA recognition by a PUF domain”.

Common to all, as to assay: yeast three-hybrid, YBZ-1, SC-Leu-His + 0.5 mM 3-AT, 4 days
Conditions in all cases: tags: N-Gal4 AD-HA kept; label: inside an RPR1-promoter hybrid RNA with tandem MS2 sites; ssRNA

One experiment deals with T1, PUM1 PUF domain R6-VFA (Homo sapiens, UniProt Q14671 828-1176, N1043V;Y1044F;Q1047A).
T1 sequence: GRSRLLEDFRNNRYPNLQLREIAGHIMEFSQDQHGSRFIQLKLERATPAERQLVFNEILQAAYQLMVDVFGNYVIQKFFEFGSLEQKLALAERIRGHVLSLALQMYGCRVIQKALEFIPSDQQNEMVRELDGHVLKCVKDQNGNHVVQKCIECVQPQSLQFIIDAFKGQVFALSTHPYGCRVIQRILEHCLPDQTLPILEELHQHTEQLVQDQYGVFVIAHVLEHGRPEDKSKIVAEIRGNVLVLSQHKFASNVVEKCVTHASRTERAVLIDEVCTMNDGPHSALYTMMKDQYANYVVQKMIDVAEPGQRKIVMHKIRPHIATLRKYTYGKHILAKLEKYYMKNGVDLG
Put shortly: (§1)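 The interaction score is the log change in variant frequency from input to selection. Scores were computed in log2 with a pseudocount of 1 for absent variants, using Illumina sequencing of PCR-amplified repeat regions. The input came from four days on SC-Leu and the selection from four days on SC-Leu-His + 0.5 mM 3-AT. The cells were strain YBZ-1 (LexA–MS2 coat fusion, HIS3 reporter) co-expressing Pumilio-1 PUF domain libraries and matching RNA elements from a centromeric plasmid.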

For another experiment, the target named is PUM1 PUF domain R5-DHA (Homo sapiens, UniProt Q14671 828-1176, C1007D;R1008H;Q1011A). Put shortly: as §1
A further experiment has as its target PUM1 PUF domain R4-HRG (Homo sapiens, UniProt Q14671 828-1176, N971H;H972R;Q975G). Put shortly:
as §1

A further experiment has as its target PUM1 PUF domain R5-AKR (Homo sapiens, UniProt Q14671 828-1176, C1007A;R1008K;Q1011R). Put shortly: as §1
Another experiment has as its target PUM1 PUF domain R3-RIS (Homo sapiens, UniProt Q14671 828-1176, C935R;R936I;Q939S). Put shortly:
as §1

A further experiment addresses PUM1 PUF domain R4-NNW (Homo sapiens, UniProt Q14671 828-1176, H972N;Q975W). Put shortly:
as §1

The target of the next experiment is PUM1 PUF domain R8-RNR (Homo sapiens, UniProt Q14671 828-1176, N1122R;Y1123N;Q1126R). Put shortly: as §1
The next experiment concerns the target PUM1 PUF domain R8-RFG (Homo sapiens, UniProt Q14671 828-1176, N1122R;Y1123F;Q1126G). Put shortly:
as §1

The next experiment concerns the target PUM1 PUF domain R8-THR (Homo sapiens, UniProt Q14671 828-1176, N1122T;Y1123H;Q1126R). Put shortly:
as §1

A further experiment addresses PUM1 PUF domain R8-PFW (Homo sapiens, UniProt Q14671 828-1176, N1122P;Y1123F;Q1126W). The method, boiled down: as §1

For “GGCUAGAACUAGUGGAUCCCCCGGCGCCCGGCGGCUCGAGCCCGGGUAAGUGAAAAUAGUCUGCAUGCCGCCGGGCGCCAUGCCUGCAGGUCGACUCUAGAAAACAUG”, the binding signal in the experiment with PUM1 PUF domain R6-VFA is 6.94 log2 enrichment (interaction score).

With “GGCUAGAACUAGUGGAUCCCCCGGCGCCCGGCGGCUCGAGCCCGGGUAAGUGUUAAUAGUCUGCAUGCCGCCGGGCGCCAUGCCUGCAGGUCGACUCUAGAAAACAUG”, the binding signal in the experiment with PUM1 PUF domain R5-DHA is 4.01 log2 enrichment (interaction score).

As to “GGCUAGAACUAGUGGAUCCCCCGGCGCCCGGCGGCUCGAGCCCGGGUAAGUGUAUAUAGUCUGCAUGCCGCCGGGCGCCAUGCCUGCAGGUCGACUCUAGAAAACAUG”, the binding signal with PUM1 PUF domain R4-HRG was 2.71 log2 enrichment (interaction score).

For the sequence “GGCUAGAACUAGUGGAUCCCCCGGCGCCCGGCGGCUCGAGCCCGGGUAAGUGUCAAUAGUCUGCAUGCCGCCGGGCGCCAUGCCUGCAGGUCGACUCUAGAAAACAUG”, in the experiment with PUM1 PUF domain R5-AKR, the binding signal is 5.56 log2 enrichment (interaction score).

“GGCUAGAACUAGUGGAUCCCCCGGCGCCCGGCGGCUCGAGCCCGGGUAAGUGUGAAUAGUCUGCAUGCCGCCGGGCGCCAUGCCUGCAGGUCGACUCUAGAAAACAUG”: the binding signal with PUM1 PUF domain R5-DHA was 2.38 log2 enrichment (interaction score).

For “GGCUAGAACUAGUGGAUCCCCCGGCGCCCGGCGGCUCGAGCCCGGGUAAGUGUAAGUAGUCUGCAUGCCGCCGGGCGCCAUGCCUGCAGGUCGACUCUAGAAAACAUG”, in the experiment with PUM1 PUF domain R3-RIS, the binding signal is 3.17 log2 enrichment (interaction score).

As to “GGCUAGAACUAGUGGAUCCCCCGGCGCCCGGCGGCUCGAGCCCGGGUAAGUGUACAUAGUCUGCAUGCCGCCGGGCGCCAUGCCUGCAGGUCGACUCUAGAAAACAUG”, the binding signal is 2.09 log2 enrichment (interaction score) with PUM1 PUF domain R4-HRG and 4.15 log2 enrichment (interaction score) with PUM1 PUF domain R4-NNW.

On to “GGCUAGAACUAGUGGAUCCCCCGGCGCCCGGCGGCUCGAGCCCGGGUAAGUGUAAAUAGUCUGCAUGCCGCCGGGCGCCAUGCCUGCAGGUCGACUCUAGAAAACAUG”, for which the binding signal with PUM1 PUF domain R6-VFA is 2.89 log2 enrichment (interaction score); with PUM1 PUF domain R4-HRG, 3.06 log2 enrichment (interaction score); with PUM1 PUF domain R8-RNR, 0.57 log2 enrichment (interaction score); with PUM1 PUF domain R8-RFG it was 4.85 log2 enrichment (interaction score); in the experiment with PUM1 PUF domain R8-THR, 2.7 log2 enrichment (interaction score).

Take “GGCUAGAACUAGUGGAUCCCCCGGCGCCCGGCGGCUCGAGCCCGGGUAAGCGUAAAUAGUCUGCAUGCCGCCGGGCGCCAUGCCUGCAGGUCGACUCUAGAAAACAUG”: the binding signal is 2.37 log2 enrichment (interaction score) in the experiment with PUM1 PUF domain R8-RNR, 6.69 log2 enrichment (interaction score) in the experiment with PUM1 PUF domain R8-RFG, 3.6 log2 enrichment (interaction score) in the experiment with PUM1 PUF domain R8-PFW and 3.22 log2 enrichment (interaction score) with PUM1 PUF domain R8-THR.

On to “GGCUAGAACUAGUGGAUCCCCCGGCGCCCGGCGGCUCGAGCCCGGGUAAGUGUAAUUAGUCUGCAUGCCGCCGGGCGCCAUGCCUGCAGGUCGACUCUAGAAAACAUG”, for which the binding signal with PUM1 PUF domain R3-RIS was 3.36 log2 enrichment (interaction score).
